According to PubChem BioAssay (NCI):
Compounds without any hit were thinned out: in the full panel of roughly 79,000, 15% have a hit. A number with no mark means an inactive call. Active and inactive are the calls of the source. No stated cut-off is given here; in the data, active means growth inhibition above about 70%; inactive means the rest.

What was measured:
[1] = NCI Yeast Anticancer Drug Screen. Data for the rad52 strain (AID 147);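 further: 0% = growth of vehicle-treated control cultures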; conditions: S. cerevisiae rad52 mutant growth inhibition, active compounds read high
How it was run: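 Here a repair-compromised yeast strain receives each compound; its growth is then quantified and normalised to vehicle-only controls.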

[2] = NCI Yeast Anticancer Drug Screen. Data for the wt1 strain (AID 149);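 further: 0% = growth of vehicle-treated wt1 cultures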; conditions: S. cerevisiae wt1 strain (SPY 50644) growth inhibition, active compounds read high
How it was run: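 Readout: yeast growth inhibition, normalised to vehicle controls, in the wt1 strain exposed to test compounds.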

[3] = NCI Yeast Anticancer Drug Screen. Data for the rad50EPP+ strain (AID 151);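 further: 0% = growth of vehicle-treated control cultures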; conditions: S. cerevisiae rad50 mutant strain, active compounds read high
How it was run: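 Read-out is yeast growth inhibition relative to vehicle; cells used were the rad50EPP+ strain.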

[4] = NCI Yeast Anticancer Drug Screen. Data for the mgt1 strain (AID 153); conditions: S. cerevisiae mgt1 mutant growth inhibition, active compounds read high
How it was run: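 Measured: inhibition of mgt1 yeast growth by compound, normalized to vehicle-treated cultures.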

[5] = NCI Yeast Anticancer Drug Screen. Data for the mec2-1 strain (AID 157); conditions: S. cerevisiae mec2-1 strain, active compounds read high
How it was run: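 Using mec2-1 yeast: add compound, measure growth, express inhibition versus vehicle-treated cultures.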

[6] = NCI Yeast Anticancer Drug Screen. Data for the rad14 strain (AID 159);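 further: 0% = growth of vehicle-treated control cultures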; conditions: S. cerevisiae rad14 strain growth inhibition, active compounds read high
How it was run: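 Compound-treated yeast with a defined DNA-repair lesion; growth inhibition normalised to vehicle-treated cultures.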

[7] = NCI Yeast Anticancer Drug Screen. Data for the sgs1 mgt1 strain (AID 161);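 further: 0% = growth of cultures given vehicle only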; conditions: S. cerevisiae sgs1 mgt1 strain, active compounds read high
How it was run: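 This yeast growth screen uses a strain with defined DNA-repair lesions; compound-treated growth is compared with vehicle-treated growth.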

[8] = NCI Yeast Anticancer Drug Screen. Data for the CLN2oe strain (AID 163);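 further: 0% = growth of vehicle-only control cultures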; conditions: S. cerevisiae CLN2oe strain, active compounds read high
How it was run: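 Whole-cell yeast growth assay. A strain engineered for altered cell-cycle control received compound, and inhibition relative to vehicle-treated cultures was recorded.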

[9] = NCI Yeast Anticancer Drug Screen. Data for the cln2 rad14 strain (AID 165);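 further: 0% = growth equal to vehicle treated cultures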; conditions: S. cerevisiae cln2 rad14 strain, active compounds read high
How it was run: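 Yeast strain cln2 rad14, bearing defects in cell cycle control and DNA repair, serves as the test system; values reflect growth inhibition compared with vehicle.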

[10] = NCI Yeast Anticancer Drug Screen. Data for the bub3 strain (AID 167); conditions: S. cerevisiae bub3 mutant strain, active compounds read high
How it was run: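 Growth of a checkpoint-deficient yeast mutant is measured after compound exposure. Values represent inhibition relative to vehicle.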

[11] = NCI Yeast Anticancer Drug Screen. Data for the wt2 strain (AID 169);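 further: 0% = growth of vehicle-treated yeast cultures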; conditions: S. cerevisiae wt2 strain growth inhibition, active compounds read high
How it was run: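 Treated yeast vs. vehicle-treated yeast: growth inhibition determined.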

[12] = NCI Yeast Anticancer Drug Screen. Data for the mlh1 strain (AID 171);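 further: 0% = growth of vehicle-treated control cultures of the same strain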; conditions: S. cerevisiae mlh1 strain growth inhibition, active compounds read high
How it was run: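 A yeast strain with a defined genetic lesion serves as the test organism. Cultures receive compound or vehicle, and growth is measured.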

[13] = NCI Yeast Anticancer Drug Screen. Data for the sgs1 strain (AID 173);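 further: 0% = growth of vehicle-only control cultures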; conditions: S. cerevisiae sgs1 mutant, active compounds read high
How it was run: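 A genetically defined yeast mutant is incubated with the test compound, and its growth is compared to that of the same strain given vehicle.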

[14] = NCI Yeast Anticancer Drug Screen. Data for the mlh1 rad18 strain (AID 175); conditions: S. cerevisiae mlh1 rad18 strain growth inhibition, active compounds read high
How it was run: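 Steps: expose repair-defective yeast to compound; measure growth; express inhibition against vehicle-treated controls.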

[15] = NCI Yeast Anticancer Drug Screen. Data for the rad18 strain (AID 177); conditions: S. cerevisiae rad18 mutant growth inhibition, active compounds read high
How it was run: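 Measured value is growth inhibition of a yeast strain bearing a DNA repair alteration, referenced to vehicle-treated cells.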

[16] = NCI Yeast Anticancer Drug Screen. Data for the rad50 strain (AID 155);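 further: 0% = growth of vehicle-only cultures of the same strain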; conditions: S. cerevisiae rad50 strain growth inhibition, active compounds read high
How it was run: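 Compounds were tested on a yeast strain with an engineered DNA damage repair alteration; the reported value is growth inhibition normalised to vehicle treatment.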

[17] = at 5.0 µM (retest, dose inferred, filed as 0.5)
[18] = at 50.0 µM (retest, dose inferred, filed as 5.0)

`Cc1nc2ccccc2nc1NNc1ccccc1` showed a growth inhibition ([1]; at 1.2 µM) of -5%, a growth inhibition ([1]; at 3.7 µM) of -8% and a growth inhibition ([1]; at 11.0 µM) of -4%. For the same compound, the growth inhibition ([1]; at 33.0 µM) was 4%, the growth inhibition ([1]; at 100.0 µM) was 24% and the growth inhibition ([2]; at 1.2 µM) was 4%. It also gave a growth inhibition ([2]; at 3.7 µM) of 9%, a growth inhibition ([2]; at 11.0 µM) of 14% and a growth inhibition ([2]; at 33.0 µM) of 17%. It also gave a growth inhibition ([2]; at 100.0 µM) of 20%, a growth inhibition ([3]; at 1.2 µM) of -9% and a growth inhibition ([3]; at 3.7 µM) of -5%. The growth inhibition ([3]; at 11.0 µM) was 22%, the growth inhibition ([3]; at 33.0 µM) was 65% and the growth inhibition ([3]; at 100.0 µM) was 84% (active). For the same compound, the growth inhibition ([4]; at 1.2 µM) was 4%, the growth inhibition ([4]; at 3.7 µM) was 3% and the growth inhibition ([4]; at 11.0 µM) was 3%. The growth inhibition ([4]; at 33.0 µM) was -13%, the growth inhibition ([4]; at 100.0 µM) was 26% and the growth inhibition ([5]; at 1.2 µM) was -2%. The growth inhibition ([5]; at 3.7 µM) was 0%, the growth inhibition [5, 17] was -7% and the growth inhibition ([5]; at 11.0 µM) was 9%. For the same compound, the growth inhibition ([5]; at 33.0 µM) was 11%, the growth inhibition [5, 18] was 39% and the growth inhibition ([5]; at 50.0 µM) was 41.6%. The growth inhibition ([5]; at 100.0 µM) was 22%, the growth inhibition ([6]; at 1.2 µM) was -3% and the growth inhibition ([6]; at 3.7 µM) was -7%. For the same compound, the growth inhibition ([6]; at 11.0 µM) was 0%, the growth inhibition ([6]; at 33.0 µM) was 7% and the growth inhibition ([6]; at 100.0 µM) was 38%. The growth inhibition [7, 17] was 13%, the growth inhibition [7, 18] was 32% and the growth inhibition ([7]; at 50.0 µM) was 36%. The growth inhibition ([8]; at 1.2 µM) was -7%, the growth inhibition ([8]; at 3.7 µM) was -2% and the growth inhibition ([8]; at 11.0 µM) was 10%. The growth inhibition ([8]; at 33.0 µM) was 18%, the growth inhibition ([8]; at 100.0 µM) was 18% and the growth inhibition [9, 17] was 79% (active). The growth inhibition [9, 18] was 48%, the growth inhibition ([9]; at 50.0 µM) was -11.8% and the growth inhibition ([10]; at 1.2 µM) was 6%. For the same compound, the growth inhibition ([10]; at 3.7 µM) was 9%, the growth inhibition [10, 17] was 38% and the growth inhibition ([10]; at 11.0 µM) was 28%. The growth inhibition ([10]; at 33.0 µM) was 51%, the growth inhibition [10, 18] was 44% and the growth inhibition ([10]; at 50.0 µM) was 74% (active). For the same compound, the growth inhibition ([10]; at 100.0 µM) was 63%, the growth inhibition ([11]; at 1.2 µM) was 3% and the growth inhibition ([11]; at 3.7 µM) was 5%. For the same compound, the growth inhibition ([11]; at 11.0 µM) was 14%, the growth inhibition ([11]; at 33.0 µM) was 23% and the growth inhibition ([11]; at 100.0 µM) was 22%. The growth inhibition ([12]; at 1.2 µM) was 1%, the growth inhibition ([12]; at 3.7 µM) was -4% and the growth inhibition ([12]; at 11.0 µM) was 7%. The growth inhibition ([12]; at 33.0 µM) was 30%, the growth inhibition ([12]; at 100.0 µM) was 41% and the growth inhibition ([13]; at 1.2 µM) was 1%. For the same compound, the growth inhibition ([13]; at 3.7 µM) was 1%, the growth inhibition ([13]; at 11.0 µM) was 8% and the growth inhibition ([13]; at 33.0 µM) was 16%. The growth inhibition ([13]; at 100.0 µM) was 24%, the growth inhibition [14, 17] was -8% and the growth inhibition [14, 18] was 28%. For the same compound, the growth inhibition ([14]; at 50.0 µM) was 56.6%, the growth inhibition ([15]; at 1.2 µM) was -3% and the growth inhibition ([15]; at 3.7 µM) was -2%. It also gave a growth inhibition ([15]; at 11.0 µM) of -5%, a growth inhibition ([15]; at 33.0 µM) of 30% and a growth inhibition ([15]; at 100.0 µM) of 58%.

In the case of `CCCC(=O)Oc1c(C)cc([N+](=O)[O-])cc1[N+](=O)[O-]`, the growth inhibition ([1]; at 1.2 µM) is reported as 4%, the growth inhibition ([1]; at 3.7 µM) is reported as 26% and the growth inhibition ([1]; at 11.0 µM) is reported as 99% (active). For the same compound, the growth inhibition ([1]; at 33.0 µM) was 97% (active), the growth inhibition ([1]; at 100.0 µM) was 99% (active) and the growth inhibition ([2]; at 1.2 µM) was 1%. For the same compound, the growth inhibition ([2]; at 3.7 µM) was 0%, the growth inhibition ([2]; at 11.0 µM) was 98% (active) and the growth inhibition ([2]; at 33.0 µM) was 99% (active). The growth inhibition ([2]; at 100.0 µM) was 99% (active), the growth inhibition ([3]; at 1.2 µM) was 35% and the growth inhibition ([3]; at 3.7 µM) was 77% (active). The growth inhibition ([3]; at 11.0 µM) was 94% (active), the growth inhibition ([3]; at 33.0 µM) was 99% (active) and the growth inhibition ([3]; at 100.0 µM) was 99% (active). For the same compound, the growth inhibition ([16]; at 1.2 µM) was 4%, the growth inhibition ([16]; at 3.7 µM) was 25% and the growth inhibition [16, 17] was 14%. The growth inhibition ([16]; at 11.0 µM) was 98% (active), the growth inhibition ([16]; at 33.0 µM) was 99% (active) and the growth inhibition [16, 18] was 99% (active). The growth inhibition ([16]; at 50.0 µM) was 99.4% (active), the growth inhibition ([16]; at 100.0 µM) was 99% (active) and the growth inhibition ([5]; at 1.2 µM) was -1%. The growth inhibition ([5]; at 3.7 µM) was 21%, the growth inhibition [5, 17] was 33% and the growth inhibition ([5]; at 11.0 µM) was 99% (active). For the same compound, the growth inhibition ([5]; at 33.0 µM) was 99% (active), the growth inhibition [5, 18] was 100% (active) and the growth inhibition ([5]; at 50.0 µM) was 99.3% (active). For the same compound, the growth inhibition ([5]; at 100.0 µM) was 99% (active), the growth inhibition ([6]; at 1.2 µM) was 1% and the growth inhibition ([6]; at 3.7 µM) was 14%. The growth inhibition ([6]; at 11.0 µM) was 96% (active), the growth inhibition ([6]; at 33.0 µM) was 99% (active) and the growth inhibition ([6]; at 100.0 µM) was 99% (active). For the same compound, the growth inhibition [7, 17] was 39%, the growth inhibition [7, 18] was 99% (active) and the growth inhibition ([7]; at 50.0 µM) was 99.4% (active). For the same compound, the growth inhibition ([8]; at 1.2 µM) was -11%, the growth inhibition ([8]; at 3.7 µM) was -2% and the growth inhibition ([8]; at 11.0 µM) was 94% (active). For the same compound, the growth inhibition ([8]; at 33.0 µM) was 99% (active), the growth inhibition ([8]; at 100.0 µM) was 99% (active) and the growth inhibition [9, 17] was -1%. For the same compound, the growth inhibition [9, 18] was 97% (active), the growth inhibition ([9]; at 50.0 µM) was 93.5% (active) and the growth inhibition ([10]; at 1.2 µM) was 12%. The growth inhibition ([10]; at 3.7 µM) was 42%, the growth inhibition [10, 17] was 40% and the growth inhibition ([10]; at 11.0 µM) was 98% (active). For the same compound, the growth inhibition ([10]; at 33.0 µM) was 99% (active), the growth inhibition [10, 18] was 99% (active) and the growth inhibition ([10]; at 50.0 µM) was 99.5% (active). The growth inhibition ([10]; at 100.0 µM) was 99% (active), the growth inhibition ([11]; at 1.2 µM) was 2% and the growth inhibition ([11]; at 3.7 µM) was 4%. The growth inhibition ([11]; at 11.0 µM) was 98% (active), the growth inhibition ([11]; at 33.0 µM) was 99% (active) and the growth inhibition ([11]; at 100.0 µM) was 99% (active). For the same compound, the growth inhibition ([12]; at 1.2 µM) was 2%, the growth inhibition ([12]; at 3.7 µM) was 12% and the growth inhibition ([12]; at 11.0 µM) was 99% (active). For the same compound, the growth inhibition ([12]; at 33.0 µM) was 99% (active), the growth inhibition ([12]; at 100.0 µM) was 99% (active) and the growth inhibition ([13]; at 1.2 µM) was 5%. For the same compound, the growth inhibition ([13]; at 3.7 µM) was 27%, the growth inhibition ([13]; at 11.0 µM) was 99% (active) and the growth inhibition ([13]; at 33.0 µM) was 99% (active). The growth inhibition ([13]; at 100.0 µM) was 99% (active), the growth inhibition [14, 17] was 18% and the growth inhibition [14, 18] was 99% (active). For the same compound, the growth inhibition ([14]; at 50.0 µM) was 99.1% (active), the growth inhibition ([15]; at 1.2 µM) was 5% and the growth inhibition ([15]; at 3.7 µM) was 20%. For the same compound, the growth inhibition ([15]; at 11.0 µM) was 98% (active), the growth inhibition ([15]; at 33.0 µM) was 99% (active) and the growth inhibition ([15]; at 100.0 µM) was 99% (active).
